A short description of the test: inhibitors of Chlamydomonas gravitaxis, primary screen, whole organism, Chlamydomonas reinhardtii, WT vs cilia-less mutant, absorbance, 96-well (AID 463189).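 Further: 0% = wild type cc124 cells in DMSO and 100% = ciliumless bld1 mutant cells.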 The following applies: OD600 absorbance, 2 days, at 10 µM, active compounds read high.

Unmarked numbers belong to inactive results.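 How the source made its calls: active means inhibition at or above 50% relative to wild type and mutant plate controls; inactive means inhibition below 50%.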

As for `O=C(c1ccccc1)c1ccc2n1CCC2C(=O)O` (configuration not stated), the inhibition was -6.13%.

With `O=c1[nH]c2ccccc2c2ccccc12`, the inhibition is 6.93%.

On to `Nc1ncnc2c1ncn2[C@@H]1O[C@H](CO)[C@H](O)C1O` (some centres not stated), for which the inhibition was 5.53%.

Take `N=C(N)c1ccc(N)cc1`: the inhibition is 28.5%.

For the compound `CN(Cc1cnc2nc(N)nc(N)c2n1)c1ccc(C(=O)N[C@@H](CCC(=O)O)C(=O)O)cc1`, the inhibition is -2.7%.

For `CC12C(=O)OC(=O)C1(C)C1CCC2O1` (configuration not stated), the inhibition is -3.97%.

Consider `COc1ccccc1N1CCN(CCCNc2cc(=O)n(C)c(=O)n2C)CC1`, for which the inhibition was 9.94%.

Values taken from PubChem BioAssay.
